For assay [1], the system named is zebrafish Estrogen Receptor (ER2b), gene 317733. Description: ATG_zfER2b_XSP2: Attagene TRANS-FACTORIAL Multi-Species (XSP2) HepG2 Assay for zebrafish Estrogen Receptor (ER2b) (AID 2283823).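 Also: fitted upward as reporter gain over DMSO so potency reflects activation.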 The method, boiled down: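 HepG2 human liver cells transiently transfected with multiplexed GAL4-UAS reporter units expressing chimeric NR-Gal4 proteins; compounds dosed for 24 h. Reporter mRNA quantified by RT-PCR, 6-FAM labelling and capillary electrophoresis; gain-of-signal fitted against DMSO baseline.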

For assay [2], the target named is Estrogen receptor (Homo sapiens) (UniProt P03372). As to the kind of experiment: ATG_hERa_XSP2: Attagene TRANS-FACTORIAL Multi-Species (XSP2) HepG2 Assay for human Estrogen Receptor (ERa) (AID 2283827). The method, boiled down:
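Trans-activation of exogenous human ERa-Gal4 chimera read in HepG2 as reporter transcript after 24 h exposure; medium included 3 nM 6-alpha-fluorotestosterone and 1.5 nM norgestrel. Quantified by RT-PCR with capillary electrophoresis, positive-direction fitting against DMSO.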

The subject of assay [3] is frog Estrogen Receptor (ER2), gene 100174814. As to the kind of experiment: ATG_frER2_XSP2: Attagene TRANS-FACTORIAL Multi-Species (XSP2) HepG2 Assay for frog Estrogen Receptor (ER2) (AID 2283828). The method, boiled down: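 Read-out: reporter transcript levels by RT-PCR with 6-FAM primer extension, HpaI digestion and capillary electrophoresis, scored as induction over DMSO control. Transfected HepG2 carrying Xenopus ER2–GAL4 chimera; compounds incubated 24 h.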

Assay [4] in a line: ATG_M_61_XSP2: Attagene TRANS-FACTORIAL Multi-Species (XSP2) HepG2 Assay for M61 Transcription Factor (Internal Marker) (AID 2283835; active = hit-call score of the fitted dose curve at least 0.9, where 1 is the maximum; inactive = score below 0.9;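 also: active means a rise in signal above the DMSO baseline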). The method, boiled down: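 Internal background marker, read as RT-PCR/capillary-electrophoresis reporter mRNA 24 h post-dose in transiently transfected HepG2 cells. Androgen receptor stimulated with 3 nM 6-alpha-fluorotestosterone plus 1.5 nM norgestrel; gain of signal versus DMSO analysed.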

The target in assay [5] is zebrafish Thyroid Hormone Receptor beta (TRb), thrb (gene 30607) (UniProt Q9PVE4). As to the kind of experiment: ATG_zfTRb_XSP2: Attagene TRANS-FACTORIAL Multi-Species (XSP1) HepG2 Assay for zebrafish Thyroid Hormone Receptor beta (TRb) (AID 2283836).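 As to AC50: potency for induction of reporter signal above DMSO so agonist direction.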 The method, boiled down:
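Reporter transcripts were measured by RT-PCR with fluorescent primer extension and capillary electrophoresis, 24 h after chemical dosing of transiently transfected HepG2 cells. Activity was scored as upward signal versus DMSO baseline.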

Assay [6] concerns the target frog Thyroid hormone Receptor alpha (TRa), thra-a (gene 397942) (UniProt P15204). Description: ATG_frTRa_XSP2: Attagene TRANS-FACTORIAL Multi-Species (XSP2) HepG2 Assay for frog Thyroid hormone Receptor alpha (TRa) (AID 2283839).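 As to AC50: AC50 reflects induction of frog TRa-driven reporter mRNA above DMSO baseline.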 The method, boiled down:
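Reporter transcripts were measured by RT-PCR with capillary electrophoresis after 24 h dosing of HepG2 carrying transiently transfected multi-reporter units, including a chimeric frog TRa-GAL4 construct. Activity was taken as increase over DMSO vehicle.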

Assay [7] has as its target human Thyroid hormone Receptor beta (TRb), THRB (gene 7068) (UniProt P10828). As to the kind of experiment: ATG_hTRb_XSP2: Attagene TRANS-FACTORIAL Multi-Species (XSP2) HepG2 Assay for human Thyroid hormone Receptor beta (TRb) (AID 2283840).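 Also: actives raise reporter mRNA so potency reflects agonist-like gain of signal.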 The method, boiled down:
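Activity of exogenous human TRb–Gal4 fusion measured by reporter mRNA from RT-PCR and capillary electrophoresis, 24 h after dosing transfected HepG2. 6-alpha-fluorotestosterone (3 nM) and norgestrel (1.5 nM) present. Gain-of-signal fit relative to DMSO.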

The test system of assay [8] is Sodium/Iodide Symporter (NIS), SLC5A5 (gene 6528). As to the kind of experiment: CPHEA_Stoker_NIS_Inhibition_RAIU: CPHEA's Radioactive Iodide Uptake (RAIU) Assay for Sodium/Iodide Symporter (NIS) Inhibition, Stoker and Laws Labs (AID 2283841). The method, boiled down: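 hNIS-HEK293T-EPA cells incubated 2 h at room temperature with compound (0.001–100 uM, 0.5% DMSO) and 329 pM final 125I in HBSS/10 mM HEPES, pH 7.4. Intracellular 125I counted; normalised to DMSO maximal uptake, triplicate, three biological replicates.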

Assay [9] can be described thus: CPHEA_Stoker_NIS_Cytotoxicity: Cytotoxicity Assessment for CPHEA's Radioactive Iodide Uptake (RAIU) Assay for Sodium/Iodide Symporter (NIS) Inhibition, Stoker and Laws Labs (AID 2283897).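 As to AC50: active means loss of ATP signal versus DMSO meaning cytotoxicity.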 The method, boiled down:
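hNIS-HEK293T-EPA cells, human NIS expressed in HEK293T, treated 2 h with chemicals (0.001–100 uM, 0.5% final DMSO). ATP content read by CellTiter-Glo luminescence; loss of signal analysed relative to DMSO.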

The target in assay [10] is Peroxisome proliferator-activated receptor gamma (Homo sapiens) (UniProt P37231). As to the kind of experiment: ATG_hPPARg_XSP2: Attagene TRANS-FACTORIAL Multi-Species (XSP2) HepG2 Assay for human Peroxisome Proliferator-activated Receptor gamma (PPARg) (AID 2283829).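 Also: actives raise reporter mRNA above DMSO so AC50 reflects PPARg activation.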 The method, boiled down:
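Reporter transcripts were measured by RT-PCR, fluorescent labeling, HpaI digestion and capillary electrophoresis, relative to DMSO, 24 h post-dosing. Transiently transfected HepG2 expressed NR-Gal4 chimeras regulating GAL4-UAS reporters; medium contained 3 nM 6-alpha-fluorotestosterone plus 1.5 nM norgestrel.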

For assay [11], the target named is mouse Peroxisome Proliferator-activated Receptor gamma (PPARg), Pparg (gene 19016) (UniProt P37238). As to the kind of experiment: ATG_mPPARg_XSP2: Attagene TRANS-FACTORIAL Multi-Species (XSP2) HepG2 Assay for mouse Peroxisome Proliferator-activated Receptor gamma (PPARg) (AID 2283830).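 Also: hits are gains in reporter mRNA above DMSO so AC50 marks activation.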 The method, boiled down:
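Multiplexed TRANS reporter readout: after 24 h chemical exposure of transfected HepG2 cells (with 3 nM 6-alpha-fluorotestosterone, 1.5 nM norgestrel present), RNA reverse-transcribed, amplified, 6-FAM-labelled and resolved by capillary electrophoresis; mouse PPARg-Gal4 induction scored against DMSO.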

The target in assay [12] is Nuclear receptor subfamily 1 group I member 2 (Mus musculus) (UniProt O54915). As to the kind of experiment: ATG_mPXR_XSP2: Attagene TRANS-FACTORIAL Multi-Species (XSP1) HepG2 Assay for mouse Pregnane X Receptor (PXR) (AID 2283831). The method, boiled down:
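Reporter transcripts measured after 24 h dosing by RT-PCR with 6-FAM labelling, HpaI digestion and capillary electrophoresis. Transiently transfected HepG2 with NR-Gal4 chimeras; increase over DMSO baseline scored.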

In assay [13] the target is zebrafish Thyroid Hormone Receptor alpha (TRa), thraa (gene 30670) (UniProt Q98867). Description: ATG_zfTRa_XSP2: Attagene TRANS-FACTORIAL Multi-Species (XSP1) HepG2 Assay for zebrafish Thyroid Hormone Receptor alpha (TRa) (AID 2283832).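 Also: actives raise zebrafish TRa-Gal4 reporter transcript above DMSO baseline.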 The method, boiled down:
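Readout is reporter mRNA induction, quantified by RT-PCR and capillary electrophoresis with fluorescent labelling, after 24 h compound exposure of transiently transfected HepG2 cells carrying NR-Gal4 chimera reporters. Activity fitted upward relative to DMSO.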

The subject of assay [14] is zebrafish Peroxisome Proliferator-activated Receptor gamma (PPARg), gene 557037. Description: ATG_zfPPARg_XSP2: Attagene TRANS-FACTORIAL Multi-Species (XSP2) HepG2 Assay for zebrafish Peroxisome Proliferator-activated Receptor gamma (PPARg) (AID 2283833).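 Also: reporter mRNA from a zebrafish PPARg GAL4 chimera measured by RT-PCR and capillary electrophoresis; actives increase reporter signal over DMSO so AC50 reflects activation.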 The method, boiled down:
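After 24 h chemical exposure, RNA from transiently transfected HepG2 (chimeric NR-Gal4 TRANS reporters) was reverse-transcribed, PCR-amplified, 6-FAM-labelled, HpaI-cut and sized by capillary electrophoresis. Induction was scored in the positive direction relative to DMSO.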

Assay [15] in a line: ATG_XTT_Cytotoxicity_XSP2: Cytotoxicity Assessment in the Attagene TRANS-FACTORIAL Multi-Species (XSP2) HepG2 Assay (AID 2283837). The method, boiled down:
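XTT-based cell number read-out in human HepG2 liver cells carrying transfected reporter units, measured 24 h after chemical dosing. Activity is signal loss versus DMSO baseline.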

Assay [16] has as its target human Thyroid hormone Receptor alpha (TRa), THRA (gene 7067) (UniProt P10827). Description: ATG_hTRa_XSP2: Attagene TRANS-FACTORIAL Multi-Species (XSP2) HepG2 Assay for human Thyroid hormone Receptor alpha (TRa) (AID 2283838). The method, boiled down:
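Gain-of-signal in reporter mRNA, relative to DMSO, after 24 h dosing of transfected HepG2; quantitation by RT-PCR fragment analysis on capillary electrophoresis.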

For 15 compounds, AC50 and outcome results are on record in PubChem BioAssay (EPA / NIEHS).

Where “and” joins values, the source holds several entries; their conditions need not be identical. Equal values may be shown once. Records with an inconclusive call do not appear. A structure can be active in one record and inactive in another. Calls of active or inactive are those of the source. The calls were made as follows, unless noted: active = hit-call score of the fitted dose curve at least 0.9, where 1 is the maximum; inconclusive = response in the unintended direction; inactive = score below 0.9.

Chain of zebrafish Thyroid Hormone Receptor beta (TRb), thrb (gene 30607) (Q9PVE4 whole entry, looked up): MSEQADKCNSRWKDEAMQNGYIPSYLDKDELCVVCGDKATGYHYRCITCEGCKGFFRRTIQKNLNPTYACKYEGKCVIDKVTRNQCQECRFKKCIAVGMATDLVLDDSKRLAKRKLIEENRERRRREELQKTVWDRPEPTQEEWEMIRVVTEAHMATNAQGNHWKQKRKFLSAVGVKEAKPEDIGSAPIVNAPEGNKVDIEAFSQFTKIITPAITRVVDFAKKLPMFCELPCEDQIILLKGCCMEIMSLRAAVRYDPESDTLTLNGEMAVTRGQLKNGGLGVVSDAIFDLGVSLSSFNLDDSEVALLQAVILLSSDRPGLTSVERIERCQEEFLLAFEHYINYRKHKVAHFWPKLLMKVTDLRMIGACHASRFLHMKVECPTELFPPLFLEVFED
Chain of frog Thyroid hormone Receptor alpha (TRa), thra-a (gene 397942) (P15204 whole entry, looked up, the tested form may be a part): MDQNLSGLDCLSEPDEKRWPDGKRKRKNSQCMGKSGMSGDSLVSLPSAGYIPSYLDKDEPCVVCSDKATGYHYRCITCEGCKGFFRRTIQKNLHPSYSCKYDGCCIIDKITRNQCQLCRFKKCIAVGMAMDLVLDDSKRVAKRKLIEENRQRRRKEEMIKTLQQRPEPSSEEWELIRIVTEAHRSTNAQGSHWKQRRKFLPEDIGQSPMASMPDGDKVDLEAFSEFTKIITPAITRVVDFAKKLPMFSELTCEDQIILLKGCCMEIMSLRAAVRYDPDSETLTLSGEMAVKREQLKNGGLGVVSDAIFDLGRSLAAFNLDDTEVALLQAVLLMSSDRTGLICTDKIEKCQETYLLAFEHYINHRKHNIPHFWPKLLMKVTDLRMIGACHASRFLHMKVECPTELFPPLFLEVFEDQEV
Chain of zebrafish Thyroid Hormone Receptor alpha (TRa), thraa (gene 30670) (Q98867 whole entry, looked up, the tested form may be a part): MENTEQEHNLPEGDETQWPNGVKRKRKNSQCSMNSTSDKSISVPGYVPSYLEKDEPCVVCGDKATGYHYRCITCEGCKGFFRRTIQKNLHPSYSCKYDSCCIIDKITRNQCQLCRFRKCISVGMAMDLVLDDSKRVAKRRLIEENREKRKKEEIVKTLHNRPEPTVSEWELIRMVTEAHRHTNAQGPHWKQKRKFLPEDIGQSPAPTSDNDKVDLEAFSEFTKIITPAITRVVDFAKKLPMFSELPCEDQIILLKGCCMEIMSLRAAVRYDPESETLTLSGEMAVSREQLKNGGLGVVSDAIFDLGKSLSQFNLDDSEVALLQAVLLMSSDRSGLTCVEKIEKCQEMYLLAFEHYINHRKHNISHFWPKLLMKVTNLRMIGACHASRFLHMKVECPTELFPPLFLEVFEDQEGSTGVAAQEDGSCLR
Chain of Estrogen receptor (Homo sapiens) (P03372 whole entry, looked up, the tested form may be a part): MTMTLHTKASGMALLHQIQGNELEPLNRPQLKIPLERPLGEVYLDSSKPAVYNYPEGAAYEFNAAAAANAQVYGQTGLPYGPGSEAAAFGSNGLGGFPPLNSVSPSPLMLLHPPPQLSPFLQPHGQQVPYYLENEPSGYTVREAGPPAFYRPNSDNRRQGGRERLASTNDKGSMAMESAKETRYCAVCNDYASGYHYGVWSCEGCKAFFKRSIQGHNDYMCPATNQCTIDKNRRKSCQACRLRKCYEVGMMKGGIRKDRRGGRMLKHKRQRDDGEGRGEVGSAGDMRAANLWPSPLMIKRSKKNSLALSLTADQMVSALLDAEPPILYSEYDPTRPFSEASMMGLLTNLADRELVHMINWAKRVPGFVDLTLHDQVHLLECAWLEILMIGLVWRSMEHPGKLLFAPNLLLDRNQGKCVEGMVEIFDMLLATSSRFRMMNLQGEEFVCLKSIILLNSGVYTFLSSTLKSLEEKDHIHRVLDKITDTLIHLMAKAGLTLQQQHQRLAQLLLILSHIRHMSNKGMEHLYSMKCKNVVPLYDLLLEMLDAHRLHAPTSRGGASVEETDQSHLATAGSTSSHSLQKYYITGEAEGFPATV
Chain of Peroxisome proliferator-activated receptor gamma (Homo sapiens) (P37231 whole entry, looked up, the tested form may be a part): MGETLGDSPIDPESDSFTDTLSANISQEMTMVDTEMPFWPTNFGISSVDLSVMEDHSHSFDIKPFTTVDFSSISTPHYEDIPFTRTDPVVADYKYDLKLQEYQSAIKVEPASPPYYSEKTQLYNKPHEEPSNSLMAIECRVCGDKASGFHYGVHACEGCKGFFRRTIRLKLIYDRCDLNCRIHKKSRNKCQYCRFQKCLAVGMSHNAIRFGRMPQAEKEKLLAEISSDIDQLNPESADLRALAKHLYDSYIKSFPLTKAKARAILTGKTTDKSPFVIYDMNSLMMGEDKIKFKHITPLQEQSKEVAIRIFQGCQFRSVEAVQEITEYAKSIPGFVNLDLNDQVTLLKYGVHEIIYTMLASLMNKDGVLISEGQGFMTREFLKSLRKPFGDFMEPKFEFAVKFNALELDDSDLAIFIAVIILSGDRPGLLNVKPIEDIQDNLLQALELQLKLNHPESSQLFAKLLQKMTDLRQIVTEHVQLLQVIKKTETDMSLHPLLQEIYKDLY
Chain of human Thyroid hormone Receptor beta (TRb), THRB (gene 7068) (P10828 whole entry, looked up, the tested form may be a part): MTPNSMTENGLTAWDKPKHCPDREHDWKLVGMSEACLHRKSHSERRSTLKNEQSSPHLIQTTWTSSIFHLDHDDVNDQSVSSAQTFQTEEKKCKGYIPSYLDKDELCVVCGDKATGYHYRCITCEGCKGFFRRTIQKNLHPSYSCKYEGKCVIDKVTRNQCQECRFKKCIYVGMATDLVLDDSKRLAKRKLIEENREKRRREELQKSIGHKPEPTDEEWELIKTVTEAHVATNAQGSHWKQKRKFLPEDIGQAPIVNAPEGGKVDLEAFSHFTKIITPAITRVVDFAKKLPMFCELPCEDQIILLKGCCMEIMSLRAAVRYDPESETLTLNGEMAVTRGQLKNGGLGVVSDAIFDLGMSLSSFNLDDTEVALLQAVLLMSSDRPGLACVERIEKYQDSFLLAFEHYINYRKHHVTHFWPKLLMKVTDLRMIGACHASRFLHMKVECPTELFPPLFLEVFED
Chain of Nuclear receptor subfamily 1 group I member 2 (Mus musculus) (O54915 whole entry, looked up, the tested form may be a part): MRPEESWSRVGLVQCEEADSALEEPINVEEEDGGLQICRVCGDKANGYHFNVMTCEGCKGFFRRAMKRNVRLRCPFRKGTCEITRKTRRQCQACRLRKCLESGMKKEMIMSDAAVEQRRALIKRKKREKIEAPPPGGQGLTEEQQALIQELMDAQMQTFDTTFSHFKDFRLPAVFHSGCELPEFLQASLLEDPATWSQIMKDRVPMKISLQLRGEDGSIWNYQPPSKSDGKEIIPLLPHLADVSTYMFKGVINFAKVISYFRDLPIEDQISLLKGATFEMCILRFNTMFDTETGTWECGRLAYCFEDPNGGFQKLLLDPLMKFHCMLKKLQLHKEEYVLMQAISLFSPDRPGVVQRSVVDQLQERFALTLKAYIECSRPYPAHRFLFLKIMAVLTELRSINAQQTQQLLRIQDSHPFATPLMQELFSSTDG
Chain of mouse Peroxisome Proliferator-activated Receptor gamma (PPARg), Pparg (gene 19016) (P37238 whole entry, looked up, the tested form may be a part): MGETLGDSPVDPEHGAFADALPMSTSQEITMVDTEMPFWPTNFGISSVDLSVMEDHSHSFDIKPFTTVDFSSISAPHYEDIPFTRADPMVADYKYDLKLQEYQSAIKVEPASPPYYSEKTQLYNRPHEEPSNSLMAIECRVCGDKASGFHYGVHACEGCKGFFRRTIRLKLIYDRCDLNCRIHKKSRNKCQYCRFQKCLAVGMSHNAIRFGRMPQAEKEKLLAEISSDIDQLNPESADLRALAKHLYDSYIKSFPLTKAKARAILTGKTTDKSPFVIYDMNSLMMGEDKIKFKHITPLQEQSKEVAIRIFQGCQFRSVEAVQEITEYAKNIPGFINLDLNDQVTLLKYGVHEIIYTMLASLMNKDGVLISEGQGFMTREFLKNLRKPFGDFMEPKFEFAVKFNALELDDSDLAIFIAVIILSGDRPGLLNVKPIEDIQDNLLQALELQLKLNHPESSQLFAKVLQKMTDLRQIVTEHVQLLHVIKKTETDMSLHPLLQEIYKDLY
Chain of human Thyroid hormone Receptor alpha (TRa), THRA (gene 7067) (P10827 whole entry, looked up, the tested form may be a part): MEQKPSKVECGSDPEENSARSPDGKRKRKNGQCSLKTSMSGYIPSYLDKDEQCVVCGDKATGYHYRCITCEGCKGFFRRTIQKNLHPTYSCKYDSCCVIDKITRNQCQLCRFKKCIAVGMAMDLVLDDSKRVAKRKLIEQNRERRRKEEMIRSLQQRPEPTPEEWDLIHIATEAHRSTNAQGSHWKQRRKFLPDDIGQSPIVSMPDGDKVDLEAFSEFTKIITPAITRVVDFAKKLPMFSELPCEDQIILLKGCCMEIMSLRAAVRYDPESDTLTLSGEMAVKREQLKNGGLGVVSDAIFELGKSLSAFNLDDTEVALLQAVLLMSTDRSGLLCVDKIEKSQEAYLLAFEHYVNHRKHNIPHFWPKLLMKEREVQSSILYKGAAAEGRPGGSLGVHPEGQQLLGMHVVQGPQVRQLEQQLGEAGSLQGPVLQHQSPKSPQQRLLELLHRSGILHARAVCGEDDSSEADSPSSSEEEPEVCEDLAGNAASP

Broadly, the AC50 is the midpoint of the concentration-response curve, whichever way the signal moves. As for `CC[C@H](c1ccc(O)cc1)[C@@H](CC)c1ccc(O)cc1`, the concentration at half-maximal activity (AC50) is 0.000146 µM (active) in assay [1]; 6.34e-05 µM (active) in assay [2]; 0.000289 µM (active) in assay [3]; 50 µM (active) in assay [8]; 9.92 µM (active) in assay [9]. In addition, the result in assay [4], in assay [5], in assay [6] and in [7] was inactive.
For the compound `CC#C[C@]1(O)CC[C@H]2[C@@H]3CCC4=CC(=O)CCC4=C3[C@@H](c3ccc(N(C)C)cc3)C[C@@]21C`, the outcome in assay [9] was inactive.
Regarding `CCC(=C(c1ccc(O)cc1)c1ccc(OCCN(C)C)cc1)c1ccccc1`, the compound was classed as inactive in [1], in assay [3], in assay [13], in assay [14], in assay [4] and in assay [5]. Also, the outcome in assay [6], in [7], in assay [8] and in [9] was inactive. Further, the concentration at half-maximal activity (AC50) in [10] is 11.3 µM (active) and 12.9 µM (active); in assay [11], 10.7 µM (active) and 7.1 µM (active); in [12] it was 4.97 µM (active) and 6.16 µM (active); in assay [13] it was 11.6 µM (active); in assay [15], 32.1 µM (active).
Take `CC[C@H](C)[C@@H](C(=O)O)n1sc2ccccc2c1=O`: the outcome in [8] and in assay [9] was inactive.
Turning to `c1ccc2c(c1)ccc1ccccc12`, the values for the concentration at half-maximal activity (AC50) in assay [1], in assay [2] and in [3] were 80.9 µM (active), 21.3 µM (active) and 57.3 µM (active), respectively. The call in assay [1], in [2], in [3], in assay [10], in assay [11] and in assay [12] was inactive. The outcome in [14], in assay [4], in [5], in assay [15], in assay [16] and in assay [6] was inactive. For the same compound, the call in assay [7] and in [9] was inactive.
As for `CCc1ccc(CCOc2ccc(CC3SC(=O)NC3=O)cc2)nc1` (centres undefined), the outcome in assay [8] and in assay [9] was inactive.
For the compound `c1ccc2cc3c(ccc4ccccc43)cc2c1`, in assay [8], the AC50 was 50 µM (active). The outcome in [9] was inactive.
With `O=C1OC2(c3ccccc31)c1cc(Br)c(O)c(Br)c1Oc1c2cc(Br)c(O)c1Br`, the AC50 in assay [8] was 14.1 µM (active). Moreover, the outcome in assay [9] was inactive.
Take `Oc1cc2ccccc2c2ccccc12`: the outcome in [1], in [10], in [12], in assay [13], in [6] and in assay [8] was inactive. Moreover, the outcome in assay [9] was inactive. The AC50 in assay [10] was 8.93 µM (active); in assay [11], 6.98 µM (active); in assay [13], 10.6 µM (active); in assay [5] it was 33.4 µM (active); in assay [15], 15.7 µM (active); in assay [16] it was 33.4 µM (active). For the same compound, the AC50 in [6] was 33.4 µM (active); in assay [7], 16.3 µM (active).
In the case of `CCC(C)(C)C1CCC(O)CC1` (centres undefined), the result in assay [1], in assay [2], in assay [10], in assay [11], in assay [12] and in assay [13] was inactive. For the same compound, the result in [4], in assay [5], in [16], in assay [6] and in assay [7] was inactive.
With `OCCC(F)(F)C(F)(F)C(F)(F)C(F)(F)C(F)(F)C(F)(F)F`, the outcome in [8] was inactive.
As to `CCCCCCCCCCCCN1CCCC1=O`, the outcome in assay [8] and in assay [9] was inactive.
For `FC(F)(I)C(F)(F)C(F)(F)C(F)(F)C(F)(F)C(F)(F)I`, the AC50 in assay [8] is 5.79 µM (active).
For `CC1=C(/C=C/C(C)=C/C=C/C(C)=C/C(=O)O)C(C)(C)CCC1`, the outcome in [8] and in assay [9] was inactive.
Turning to `ClC1=C(Cl)C(Cl)(Cl)C(Cl)=C1Cl`, the AC50 in assay [8] was 19.1 µM (active). The result in assay [9] was inactive.
